# Screening results from PubChem BioAssay.
# NPC1 promoter act – activators of NPC1 promoter. Potency, µM (series often up to 9.22 µM), for inactives: at the highest dose activation, usual class: activators. 320,000 compounds, 2.4% hits. Huh7 NPC1 promoter luciferase reporter, 24 h; also: % of control where 0% means no effect; nearly all actives have a fitted effect of over 60% in size
#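 Readout is luciferase luminescence, reflecting NPC1 promoter activation in stably transfected Huh7 cells after 24 h compound exposure at 37 °C in reduced-serum medium with 10% FBS.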
# SMN2 splice enh – enhancers of SMN2 splice variant expression | HEK293 SMN2-luciferase splicing reporter, luminescence, 30-36 h | AID 1458 | Potency, µM (top dose mostly 46.1 µM), for inactives: at the highest dose activity change, positive = activation, usual class: activators | 210,000 compounds, 2.8% hits; also: % of control where 0% means no effect; nearly all actives have a fitted effect of over 55% in size
#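 HEK293 cells carry an SMN2 […]–luciferase reporter in which exon 7 inclusion puts luciferase in frame. Cells were plated 10-12 h before compound addition, then incubated 30-36 h at 37C. ONE-Glo luminescence was read; sodium butyrate at 4.5 mM final served as control.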
# ELG1 genotox – inducers of genotoxicity in HEK293T ELG1-luciferase cells; HEK293T ELG1-luciferase reporter, luminescence, 16 h; Potency, µM (doses to about 46 µM), for inactives: at the highest dose activity change, positive = activation, actives largely listed as activators; 330,000 compounds, 1.3% hits; also: % of control where 0% means no effect; nearly all actives have a fitted effect of over 60% in size
#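 Genotoxic stress is detected as increased luminescence from luciferase-tagged ELG1 in HEK293T cells, measured with ONE-Glo after a 16 hr treatment at 37 °C.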
# FLuc counter – counter-screen for miR-21 project: firefly luciferase inhibitors or activators; Potency, µM (series often up to 57.5 µM), for inactives: at the highest dose activity change, negative = inhibition, usual class: inhibitors; P08659; 360,000 compounds, 6.9% hits; purified FLuc, Km substrates, luminescence inhibition;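 also: plate controls were vehicle for no effect and reference inhibitor for full effect; nearly all actives have a fitted effect of over 55% in size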
# Target sequence (P08659 whole entry, looked up): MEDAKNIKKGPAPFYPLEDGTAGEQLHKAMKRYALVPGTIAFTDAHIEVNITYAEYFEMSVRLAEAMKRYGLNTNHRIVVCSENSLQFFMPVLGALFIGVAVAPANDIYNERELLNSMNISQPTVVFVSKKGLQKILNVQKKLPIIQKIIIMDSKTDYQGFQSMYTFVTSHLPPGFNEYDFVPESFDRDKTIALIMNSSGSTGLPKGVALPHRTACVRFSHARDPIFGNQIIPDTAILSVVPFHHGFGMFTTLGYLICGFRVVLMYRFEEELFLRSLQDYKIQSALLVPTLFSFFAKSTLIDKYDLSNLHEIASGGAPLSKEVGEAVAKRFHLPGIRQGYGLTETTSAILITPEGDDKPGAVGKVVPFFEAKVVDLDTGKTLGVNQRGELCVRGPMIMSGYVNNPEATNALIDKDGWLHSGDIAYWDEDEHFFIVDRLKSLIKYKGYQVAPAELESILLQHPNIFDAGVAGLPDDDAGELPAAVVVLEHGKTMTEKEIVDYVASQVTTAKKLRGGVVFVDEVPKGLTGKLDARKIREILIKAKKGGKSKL
#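 Purified P. pyralis luciferase (10nM final) with 10uM D-luciferin and 10uM ATP (Km levels) in 50mM Tris acetate pH 7.5, 10mM Mg acetate, 0.01% Tween-20, 0.05% BSA; qHTS 6-point titration, ~60 µM downward; luminescence read.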
# Rab9 prom act – activators of Rab9 promoter | Huh7 Rab9 promoter-luciferase reporter, luminescence, 24 h | 320,000 compounds, 2.8% hits | AID 485297 | Potency, µM (series often up to 9.22 µM), inactives show top-dose activation, negative = inhibition, most hits filed as activators; also: % of control where 0% means no effect; nearly all actives have a fitted effect of over 60% in size
#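 Luminescence from Amplite-detected luciferase (10 minutes, ambient) reports Rab9 promoter activation. Before that, stable Rab9-luciferase Huh7 cells (1500/well, reduced-serum OP-MEM I plus 10% FBS) were exposed to compound for 24 hours at 37C.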
# Luc counter – blocks Kinase-Glo luciferase, a counter-screen artifact. Potency, µM (doses to about 38.3 µM), without a hit: top-dose activity change, negative = inhibition, actives largely listed as inhibitors. AID 1379. 200,000 compounds, 0.28% hits. Kinase-Glo luciferase, ATP luminescence, 8 min; also: % is scaled to controls: 0 for no effect and ±100 for the full control effect; nearly all actives have a fitted effect of over 60% in size
#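 Compound is pinned into ATP-containing buffer (10 uM ATP, imidazole pH 7.2, 7 mM MgCl2). Kinase-Glo luciferase reagent is then added. Light output is recorded following an 8-min room-temperature incubation.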
# * hit, by the source's call; u = inconclusive; x = no result shown; [ ] = remark or other dose. Sampled rows, rich in hits. Any-hit rate of the full collection: about 7.5%. Calls follow the shape of the dose curve; as a rule, active = well fitted curve in the direction sought with a large enough effect; inconclusive = small, poorly fitted or top-dose-only effect, or another doubt; inactive = no such curve, though single readings can be large; an effect the other way counts as inactive or inconclusive. Potency is read from the fitted curve at half-maximal effect.
SMILES,NPC1 promoter act,SMN2 splice enh,ELG1 genotox,FLuc counter,Rab9 prom act,Luc counter
Cc1ccc(C(=O)Nc2nc(-c3ccc(F)cc3)cs2)o1,13%,x,-1%,30µM*,17%,x
CNc1nnc(-c2ccc(OC)cc2)s1,2.8µM*,13µM*,16µM*,12µM*,3.2µM*,-15%
CS(=O)(=O)N(CC(=O)NCCSCc1ccccc1)c1cc(C(F)(F)F)ccc1Cl,x,11%,x,6%,x,x
O=C(NCc1cccnc1)c1c[nH]c2cc3c(cc2c1=O)OCCO3,-1%,-44%,u,6µM*,2%,-1%
Cc1ccc(CC(=O)Nc2cccc(C)n2)cc1,u,13µM*,21µM*,u,u,0%
COc1cc(-c2nc(-c3cccc(Cl)c3)c(-c3ccccc3)[nH]2)cc(OC)c1OC,x,9%,x,6%,x,x
COc1ccc(N2CCN(C(=O)C3CCCN3S(=O)(=O)c3cccc4nsnc34)CC2)cc1 (centres undefined),-2%,x,0%,4%,-1%,x
Cc1ccc(-c2cc(-c3c(C)nn(C)c(=O)c3N)[nH]n2)cc1,3%,x,6%,u,2%,x
Cc1ccccc1-c1cc2nc(C)c(C)c(=O)n2[nH]1,u,x,u,19µM*,u,x
O=C(Nc1ccn(Cc2ccccc2F)n1)c1ccc(COc2cccc(Br)c2)cc1,1.6µM*,u,u,6.7µM*,1.8µM*,18%
Cc1ccc2oc(-c3ccc(C)c(NC(=O)c4ccc5c(c4)OCCO5)c3)nc2c1,x,2%,x,-16%,x,x
O=C(O)CCNCC(=O)O,x,-3%[9.22 µM],x,x,x,2%[7.66 µM]
O=C(COC(=O)c1ccccc1)NC(=O)NC1CCCC1,-2%,x,2%,-5%,-3%,x
CCC(Sc1nnc2c(n1)[nH]c1ccccc12)C(=O)Nc1nnc(C(C)C)s1 (centres undefined),x,-1%,x,u,x,x
Cc1ccc(OCc2nc(-c3ccccn3)n[nH]2)cc1,u,u,7%,24µM*,u,-6%
CN(C)c1nc(N)c(C(=O)Nc2cccnc2)nc1Cl,x,11µM*,x,x,x,-11%
COC(=O)Cc1ccc(NC(=O)c2ccc(C)c(C)c2)cc1,u,u,5.2µM*,3µM*,2.5µM*,-6%
Cc1nc(/N=C(\N)NC(=O)c2ccccc2)nc2ccccc12,23%,18µM*,5%,u,u,4%
O=C(CN1C(=O)CCC1=O)c1ccc(-c2ccccc2)cc1,24%,4µM*,17%,u,u,-6%
O=C1CCCC(O)=C1N=Nc1ccc(Cl)c(Cl)c1,-1%,-4%,5%,u,4%,-8%
CCOc1ccc(Cc2nc(N)nc(N)n2)cc1,-1%,-34%,6%,2%,-1%,-1%
Cc1cccc(NC(=O)CSCC(=O)Nc2sccc2C#N)c1,2%,x,-2%,2%,-5%,x
N#CC1=C(S)N(c2ccccc2)C(c2cccs2)NC1=O (centres undefined),6%,24%,-3%,6%,2%,6%
Cc1cc(C)cc(N2C(=O)CSC23C(=O)N(CC(=O)NC2CCCCC2)c2ccccc23)c1 (centres undefined),x,x,x,-8%,x,x
CC(C)Oc1ccc(C2c3c(oc4ccccc4c3=O)C(=O)N2CCCN2CCOCC2)cc1 (centres undefined),4%,x,21µM*,1%,14%,1%
Cc1ccc2nc(C)cc(SCC(=O)N/N=C/c3ccco3)c2c1,-9%,x,-7%,3%,-6%,x
Cc1ccc(OCCn2c(-c3ccc(Cl)cc3)nc3ccccc3c2=O)c(C)c1,x,-7%,x,-4%,x,x
COc1ccccc1CNC(=O)CSc1ccccc1,u,u,u,u,3.2µM*,1%
CCOc1cc(CNC(=O)CSc2n[nH]c(-c3ccccc3)n2)cc(OCC)c1OCC,x,x,x,-14%,x,x
O=C(NCc1ccccc1)C1CCN(C(=O)c2cnn(-c3ccccc3)c2-n2cccc2)CC1,x,-20%,x,-8%,x,x
